Most compounds without a hit are left out; they make up all but 2.2% or so of the library.
FUS suppressor: qHTS for Suppressors of FUS Proteinopathy: Primary screen using FUS-linked yeast assay; Potency, µM (top dose mostly 76.6 µM), most hits filed as activators; AID 1347120, 2019; 0.24% of 390,000 active; S. cerevisiae FUS-expressing, growth rescue, OD600, 24 h; further: nearly all actives have a fitted effect of over 55% in size
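FUS-expressing yeast, raffinose-pregrown, induced in 2% galactose minimal medium at OD 0.005; compounds in a dilution series, 24hr at 30C. Growth restoration read as absorbance at 600 nm. CP55940 positive control, DMSO negative.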
Abeta rescue: qHTS for compounds that reverse cellular toxicity of Amyloid beta (A-beta) peptide in yeast: Primary Screen. yeast expressing A-beta42, growth rescue, OD600, 48 h; response scale: 0% DMSO, 100% iron-clioquinol control. Potency, µM (doses to about 46.1 µM), actives largely listed as activators. 0.063% of 410,000 active. AID 1347071, 2019; further: nearly all actives have a fitted effect of over 55% in size
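Yeast growth medium received pinned compounds, then yeast cells expressing toxic A-beta were added; plates incubated at 30 C for 48 hr. Growth read as absorbance at 600 nm, normalized to DMSO and equimolar FeCl3 plus clioquinol controls.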
TDP43 rescue: qHTS of TDP-43 Inhibitors; TDP-43 expressing yeast growth rescue, BacTiter-Glo, 24 h; Potency, µM (top dose mostly 46.1 µM), usual class: activators; 1.8% of 410,000 active; further: nearly all actives have a fitted effect of over 50% in size
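Cell-based yeast growth screen: TDP-43 expression induced in galactose, inoculum OD600=0.02 after raffinose pregrowth to mid-log. Read-out BacTiter-Glo luminescence at 24 hr, 30 deg C; inhibition of toxicity seen as signal increase.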
Mito fusion yeast: qHTS Assay for Small Molecule Inhibitors of Mitochondrial Division or Activators of Mitochondrial Fusion; S. cerevisiae fusion-defective mutant growth rescue, CellTiterGlo 48 h; Potency, µM (series often up to 46.1 µM), most hits filed as activators; 0.23% of 320,000 active; AID 485298, 2010; further: nearly all actives have a fitted effect of over 45% in size
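Yeast fusion mutant, YPEG (non-fermentable carbon), compound, 48 h at 37C non-permissive; CellTiterGlo added, 10 min RT, luminescence read. Rescued growth = division inhibition.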
aSyn yeast inh: qHTS of alpha-syn Inhibitors; Yeast expressing alpha-synuclein, growth rescue, BacTiter-Glo, 24 h; Potency, µM (doses to about 46.1 µM), usual class: activators; 0.14% of 370,000 active; further: nearly all actives have a fitted effect of over 65% in size
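Rescue of yeast growth: cells expressing toxic alpha-synuclein, induced in galactose at OD600 0.02, incubated with compound 24 h at 30 C. ATP luminescence quantified growth; inhibitors of toxicity appear as activators.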
Each line names hits and unclear results; the compound was inactive in the other large screens; ! = not active in a repeat. The call rests on the fitted dose curve; in most records, active means well fitted curve in the direction sought with a large enough effect; inconclusive means small, poorly fitted or top-dose-only effect, or another doubt; inactive means no such curve, though single readings can be large; an effect the other way counts as inactive or inconclusive.

CCOc1cc(/C=C2\C(=O)ON=C2c2ccccc2)ccc1OC	TDP43 rescue 13µM
CCC(C(=O)Nc1ccc(C)c(C)c1)n1c(=O)c(C(F)(F)F)nc2ccccc21 (stereo not given)	none (no result: Mito fusion yeast, aSyn yeast inh)
COc1ccc(S(=O)(=O)NCC2CCCN(Cc3ccc(OC)cc3F)C2)cc1 (stereo not given)	none
CC(C)n1ncc2c(C(=O)NCCc3ccc(F)cc3)cc(C3CC3)nc21	none
CC(=O)Nc1ccc(NC(=O)C2C3C=CC(C3)C2C(=O)O)cc1 (stereo not given)	none
Cc1cccc(C)c1-n1nnnc1C(c1ccnc2ccccc12)N1CCN(C/C=C/c2ccccc2)CC1 (stereo not given)	none (no result: Mito fusion yeast)
CC[n+]1c(/C=C/C=C2/N(C)c3ccccc3C2(C)C)sc2ccccc21	none (no result: FUS suppressor, Abeta rescue, TDP43 rescue)
COc1ccc(S(=O)(=O)Nc2cccc3ccccc23)cc1	none (no result: FUS suppressor, Abeta rescue, TDP43 rescue, Mito fusion yeast)
Cc1cc(Nc2ccc(Br)cc2)n2nc(-c3ccccc3C)nc2n1	TDP43 rescue 14µM (no result: Mito fusion yeast, aSyn yeast inh)
O=C(Nc1cccc(Cl)c1Cl)c1cc(S(=O)(=O)N2CCCCC2)ccc1F	none (no result: Mito fusion yeast, aSyn yeast inh)
Brc1ccccc1-c1nnc(-c2cccnc2)o1	TDP43 rescue 16µM
O=C(Nc1ccc(Cl)cc1)P(=O)(O)c1ccccc1	TDP43 rescue 18µM (no result: Mito fusion yeast)
O=C1CN(C(=S)NC(=O)c2ccccc2[N+](=O)[O-])CCN1	none
Cc1ccccc1Cn1ccc(-c2ccc3c(c2)OCO3)n1	TDP43 rescue 18µM
CNC(=S)N1CCN(c2c(F)cc3c(=O)c(C(=O)O)cn(C4CC4)c3c2OC)CC1C (stereo not given)	none
COc1ccccc1-c1nnc2sc(COc3ccc(Cl)cc3)nn12	FUS suppressor inconclusive, TDP43 rescue 18µM
COc1ccc(C(=O)NC(=S)NNC(=O)c2c(-c3ccccc3)noc2C)cc1OC	Abeta rescue 11µM, aSyn yeast inh inconclusive
CCOC(=O)c1c(NC(=O)COC(=O)c2cccc([N+](=O)[O-])c2)sc(C(=O)N(C)C)c1C	Abeta rescue 13µM (no result: Mito fusion yeast)
CCc1c(C)nc2ncnn2c1NC1CCCc2ccccc21 (stereo not given)	Abeta rescue 13µM
Nc1nc2ccc(OC(F)(F)F)cc2s1	TDP43 rescue 13µM, Mito fusion yeast 3.3µM! (no result: aSyn yeast inh)
CC(C)c1ccc2oc(-c3cc(N)ccc3O)nc2c1	TDP43 rescue 20µM
O=C(Cn1c(-c2cccs2)cc2cc(F)ccc21)NCCc1ccc(Cl)cc1	none (no result: Mito fusion yeast, aSyn yeast inh)
CCOc1ccccc1NC(=O)c1cccc2ccccc12	TDP43 rescue 7.9µM
Cc1cc(-c2nnc(SCC(=O)N3C(C)CCCC3C)o2)no1 (stereo not given)	none
CCOc1ccccc1NC(=O)c1ccccc1-c1ccccc1	none
COc1ccc(/C=C2/C(=O)ON=C2c2ccccc2)cc1OC	TDP43 rescue inconclusive, aSyn yeast inh 13µM
Cc1ccc2c(c1)c(C)c(C)n2CC(O)Cn1nnc2ccccc21 (stereo not given)	FUS suppressor inconclusive, Abeta rescue 10µM, TDP43 rescue inconclusive, aSyn yeast inh inconclusive
CN(C)CCOC1c2ccccc2CCc2ccc3ccccc3c21 (stereo not given)	TDP43 rescue 16µM, aSyn yeast inh inconclusive (no result: Mito fusion yeast)
COc1ccc(C(=O)NC(=S)NNC(=O)[C@H]2C[C@@H]2c2ccccc2)cc1OC	Abeta rescue inconclusive, aSyn yeast inh 18µM
Oc1ccccc1N1CCN(c2ncnc3scc(-c4ccccc4)c23)CC1	FUS suppressor inconclusive, TDP43 rescue 18µM
COc1cccc(Oc2cncnc2-c2ccc(OC)cc2O)c1	TDP43 rescue 20µM, Mito fusion yeast inconclusive, aSyn yeast inh inconclusive
COc1cccc(C2CC(c3cccs3)=NN2C(=O)c2ccco2)c1O (stereo not given)	TDP43 rescue 25µM, Mito fusion yeast inconclusive, aSyn yeast inh inconclusive
C=CCc1cccc(/C=N/NC(=O)c2ccccc2OC)c1O	TDP43 rescue 16µM
O=C(NCc1ccccc1Cl)c1ccc(Cn2c(=O)c3cccn3c3cccnc32)cc1	none (no result: Mito fusion yeast, aSyn yeast inh)
C#CCOCCOCCOCCNc1nc(N2CCN(C(=O)CCCCCCCCCCNC(=O)[C@H](CCCCN)n3cc(C[C@@H](C)CC)nn3)CC2)nc(N2CCN(C(=O)CCCCCCCCCCNC(=O)[C@H](CCCN=C(N)N)n3cc(C[C@@H](C)CC)nn3)CC2)n1	FUS suppressor 10µM
NS(=O)(=O)c1ccc(CCNC(=O)CSc2ncnc3ccccc23)cc1	none
Cc1nc2cc(C(=O)NCCC3=CCCCC3)ccc2n1-c1ccc(Br)cc1	FUS suppressor 25µM, TDP43 rescue inconclusive (no result: Mito fusion yeast, aSyn yeast inh)
COc1ccc2c(c1)CN1C(=O)N(CCc3ccccc3)S(=O)(=O)CC21 (stereo not given)	none (no result: Abeta rescue, TDP43 rescue, Mito fusion yeast, aSyn yeast inh)
COc1ccc(S(=O)(=O)N2CCN(c3nc(-c4cccs4)nc4ccccc34)CC2)cc1	none (no result: FUS suppressor, Abeta rescue, TDP43 rescue, Mito fusion yeast)
CCN(CC)C(=O)c1sc2c(c1C)c(=O)n(-c1ccc(OC)cc1OC)c(=O)n2CC(=O)c1ccc(Cl)cc1	FUS suppressor 20µM (no result: Mito fusion yeast, aSyn yeast inh)
Cc1cc(C)cc(N2CCn3c2nc2c3c(=O)n(Cc3ccc(Cl)cc3)c(=O)n2C)c1	none (no result: Mito fusion yeast, aSyn yeast inh)
CCNc1ccc(C(=O)Nc2ccc3nc(C)sc3c2)cc1[N+](=O)[O-]	Mito fusion yeast 35µM
CC1(C(=O)Nc2ccc(F)cc2F)CCN1C(=O)Cc1ccc(Cl)cc1Cl (stereo not given)	TDP43 rescue 16µM (no result: Mito fusion yeast)
Cc1cccc(C(=O)N2CCC(C)(C(=O)NS(=O)(=O)C3CC3)C2)c1C (stereo not given)	none (no result: Mito fusion yeast)
CCOc1ccccc1NC(=O)c1sc2nc(C)nc(N3CCOCC3)c2c1C	TDP43 rescue 7.9µM
COc1cccc(N=C2SC(C(=O)Nc3ccc(F)cc3)CC(=O)N2C)c1 (stereo not given)	none
CCOc1cccc(NC(=O)C2CC(=O)N(C)C(=Nc3cccc(OC)c3)S2)c1 (stereo not given)	FUS suppressor inconclusive, TDP43 rescue 35.5µM (no result: Mito fusion yeast, aSyn yeast inh)
NC(=O)Cc1nc2scc(-c3ccccc3)c2c(=O)[nH]1	none
CCOc1ccc(CNC(=O)c2ccc3c(Cl)c4c(nc3c2)CCCC4)cc1	TDP43 rescue 11µM (no result: Mito fusion yeast, aSyn yeast inh)
COC(=O)N1C(=O)[C@](c2ccccc2)(C2CCCC2)N1C(=O)OC	TDP43 rescue 14µM
Cc1ccc2c(c1)c1c3n2CCN(C(=O)C2CC2)C3CCC1 (stereo not given)	TDP43 rescue 28µM
CCN1C(C(=O)c2ccccc2)=C(OC(=O)COc2ccccc2)c2ccccc2S1(=O)=O	TDP43 rescue inconclusive (no result: Mito fusion yeast, aSyn yeast inh)
CCOC(=O)c1cc(OC(=O)c2ccc(OC)cc2)n(-c2ccccc2)n1	TDP43 rescue 18µM (no result: Mito fusion yeast)
Cn1ncc(Cl)c1C(=O)N1CCN(c2cccc(Cl)c2)CC1	TDP43 rescue 14.1µM
Cc1cc(Oc2ccc(Cl)cc2Cl)nc(C#N)n1	none (no result: FUS suppressor, Abeta rescue, TDP43 rescue, Mito fusion yeast)
COc1ccc(-c2nnc(SCC(=O)Nc3ccccc3OC)o2)cc1	TDP43 rescue inconclusive
O=C(O)c1ccc(N=C2SCC(=O)N2Cc2ccccc2)cc1	TDP43 rescue inconclusive
N#Cc1ccc(OS(=O)(=O)c2ccc(-c3ccon3)s2)cc1	TDP43 rescue 13µM
COC(=O)CCC(=O)OC1(C)C(=O)C2=COC(c3ccc(OC)cc3)=CC2=C(Br)C1=O (stereo not given)	TDP43 rescue inconclusive

Bioassay records as filed in PubChem BioAssay.
